PubChem BioAssay AID720700 (The Scripps Research Institute Molecular Screening Center, 2013)
Hit rate of the full screen: of about 370,000 compounds, about 3,100 (0.84%) were called active. Many of the other results were omitted from the sample, so actives are more common in it than they were. Values without a mark were called inactive. Cut-off read from the data, not from the text of the source: active = inhibition above about 9.5%; inactive = the rest.

Biological target: 1-phosphatidylinositol 4,5-bisphosphate phosphodiesterase gamma-1 (Homo sapiens) (UniProt P19174)
Sequence (P19174 whole entry, looked up): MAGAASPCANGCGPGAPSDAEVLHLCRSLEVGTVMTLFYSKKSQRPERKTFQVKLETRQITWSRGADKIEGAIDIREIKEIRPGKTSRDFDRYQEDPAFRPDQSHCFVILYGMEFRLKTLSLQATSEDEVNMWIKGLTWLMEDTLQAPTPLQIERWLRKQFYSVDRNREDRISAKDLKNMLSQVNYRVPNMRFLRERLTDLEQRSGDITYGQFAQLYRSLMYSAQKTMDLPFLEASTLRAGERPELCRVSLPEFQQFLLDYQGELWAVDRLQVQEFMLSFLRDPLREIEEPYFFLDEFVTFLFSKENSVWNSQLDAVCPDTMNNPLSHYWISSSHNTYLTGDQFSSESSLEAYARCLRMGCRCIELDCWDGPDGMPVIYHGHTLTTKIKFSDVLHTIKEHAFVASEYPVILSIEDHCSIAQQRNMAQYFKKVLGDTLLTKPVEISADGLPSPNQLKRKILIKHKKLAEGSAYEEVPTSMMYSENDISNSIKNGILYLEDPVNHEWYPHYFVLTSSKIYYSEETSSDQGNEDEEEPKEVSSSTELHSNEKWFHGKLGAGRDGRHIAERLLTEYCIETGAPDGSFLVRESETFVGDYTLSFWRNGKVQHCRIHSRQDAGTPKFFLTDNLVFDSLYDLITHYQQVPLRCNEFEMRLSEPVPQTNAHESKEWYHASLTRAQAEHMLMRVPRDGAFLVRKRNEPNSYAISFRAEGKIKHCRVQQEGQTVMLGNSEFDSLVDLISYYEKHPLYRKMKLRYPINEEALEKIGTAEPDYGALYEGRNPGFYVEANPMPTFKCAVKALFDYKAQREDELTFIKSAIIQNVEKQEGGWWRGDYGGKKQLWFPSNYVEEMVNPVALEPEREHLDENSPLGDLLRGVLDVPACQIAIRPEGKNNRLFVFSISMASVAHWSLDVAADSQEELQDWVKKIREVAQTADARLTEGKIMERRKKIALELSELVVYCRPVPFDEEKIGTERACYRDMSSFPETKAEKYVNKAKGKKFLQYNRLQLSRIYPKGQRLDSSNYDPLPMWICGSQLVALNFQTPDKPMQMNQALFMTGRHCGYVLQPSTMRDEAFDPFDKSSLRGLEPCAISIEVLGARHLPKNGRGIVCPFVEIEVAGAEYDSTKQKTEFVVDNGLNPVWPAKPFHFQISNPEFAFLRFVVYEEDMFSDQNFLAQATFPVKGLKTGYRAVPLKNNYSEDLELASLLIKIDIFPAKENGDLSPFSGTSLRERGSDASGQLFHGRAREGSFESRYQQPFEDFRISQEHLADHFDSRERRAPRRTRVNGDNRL
Experiment: blockers of human PLCG1 activity – biochemical, fluorescence, purified enzyme, primary screen (AID 720700)
Settings: purified PLC-gamma1, fluorogenic substrate, at 12.2 µM, active compounds read high

With Cc1ccccc1C(=O)Nc1ccccc1Sc1ccccc1 the inhibition was 10.7% (active).
In the case of CN(CC(=O)NC1CCCCC1)S(=O)(=O)c1ccc(Br)s1, the inhibition is reported as 10.4% (active).
For C=CCOc1ccccc1/C=N/NC(=O)Cc1ccccc1, the inhibition was 13.9% (active).
In the case of CCCCn1c(SCC(=O)N2CCCC2=O)nc2cc(S(N)(=O)=O)ccc21, the inhibition is reported as 9.56% (active).
For Cc1ccc(S(=O)(=O)Cn2nnnc2CN2CCN(Cc3ccc4c(c3)OCO4)CC2)cc1, the inhibition was 10.9% (active).
With COc1cc(OC)nc(S(C)(=O)=O)n1 the inhibition was 16.5% (active).
For CCOc1c(Br)cc(/C=C2\C(=O)N(CCC#N)N=C2C)cc1OC, the inhibition was 24.6% (active).
In the case of Cc1ccc(Cn2ccc(NC(=O)C3C4CCC(C4)C3C(=O)O)n2)cc1 (stereo unspecified), the inhibition is reported as 9.61% (active).
In the case of O=C(Nc1cccc([N+](=O)[O-])c1)Nn1cnnc1, the inhibition is reported as 10.4% (active).
In the case of Cc1ccc(-c2cn(S(=O)(=O)c3cccc([N+](=O)[O-])c3)nc2N)cc1, the inhibition is reported as 11.4% (active).
In the case of N#C[C@]1(S(=O)(=O)c2ccccc2)C[C@@H]2ON=C(c3cccc(Br)c3)[C@@H]2C1, the inhibition is reported as 9.78% (active).
For O=C(/C=C/c1c(F)cccc1Cl)Nc1nn[nH]n1, the inhibition was 12.5% (active).

In order of rising inhibition:
1. Cc1nc(CNc2ncnc3ccc(-c4ccc5c(c4)OCO5)cc23)cs1  -104%
2. CCOC(=O)C1=C(C)NC2=C(C(=O)CC(C)(C)C2)C1c1ccc2c(c1)OCO2 (stereo unspecified)  -75.8%
3. Cc1ccc(NC(=O)Cc2cccc(F)c2)c(S(=O)(=O)N2CCOCC2)c1  -42.8%
4. Oc1ccc(/C=C/c2c(F)cccc2F)c2cccnc12  -12.7%
5. CCn1c(=O)n2n(c1=O)[C@@]1(C=C3CCCC[C@H]32)N=C(NC(=O)c2ccccc2)N(Cc2ccccc2)[C@H]1Cc1ccccc1  -12.3%
6. COC(=O)C12C=C3CC(c4ccccc4)=C3C(=O)N1Cc1[nH]c3ccccc3c1C2 (stereo unspecified)  -9.2%
7. O=C1CC(c2ccc3c(c2)OCO3)N=C2N(CC3CC3)C/C(=C/c3ccccc3)N12 (stereo unspecified)  -5.26%
8. Cc1ccccc1CS(=O)(=O)Cc1ccc(C(=O)Nc2ccc(Cl)cc2)o1  -2.55%
9. COC(=O)[C@]1(S(=O)(=O)c2ccccc2)C[C@@H]2ON=C(c3ccc(OC)cc3)[C@@H]2C1  -2.22%
10. Cc1ccc(NC(=O)Nc2cc(C)nn2-c2ccccc2)cc1  -1.85%
11. CN(CC(=O)NC1CCCCC1)S(=O)(=O)c1cccc2cccnc12  -1.31%
12. CC1=NCCN1S(=O)(=O)c1cccc([N+](=O)[O-])c1  -1.13%
13. CCn1c(SCC(=O)N/N=C/c2ccccc2OCC(=O)O)nnc1-c1ccc(C(C)(C)C)cc1  -0.82%
14. O=C(CC(=O)N/N=C\c1cccc(Cl)c1Cl)NCc1ccccc1  -0.34%
15. COc1ccc(C(=O)OCCN2CCN(C3CN(Cc4cn(Cc5ccccc5F)nn4)S(=O)(=O)C3)CC2)cc1OC (stereo unspecified)  -0.1%
16. CCOC(=O)CNC(=O)/C=C/c1c(Cl)cccc1Cl  0.18%
17. COc1ccnc(C(=O)N2CCC(Oc3cccnc3)CC2)c1  0.2%
18. Cc1ccc(C(c2nnnn2CS(=O)(=O)c2ccc(C)cc2)N2CCC(C)CC2)cc1 (stereo unspecified)  0.22%
19. COC(=O)[C@H](C(C)C)N(CCCc1cn(Cc2ccccc2)nn1)S(=O)(=O)c1ccc(F)cc1Br  0.35%
20. Cc1cc(C)n(S(=O)(=O)c2cccc([N+](=O)[O-])c2)n1  0.37%
21. Cc1cc(C)nc(NC(=S)N2CCN(c3ccc(C(F)(F)F)cn3)CC2)c1  0.58%
22. Fc1ccccc1C(c1nnnn1Cc1ccc2c(c1)OCO2)N1CCN(Cc2ccccc2)CC1 (stereo unspecified)  0.65%
23. CCOC(=O)[C@]12CCCCC/C=C\1N(Cc1ccc(OC)cc1)C(=O)[C@H]2CC(=O)NCc1ccc(C)o1  0.82%
24. O=C(CSc1nnc(-c2ccccn2)n1-c1ccc(Cl)cc1)Nc1ccccc1-c1ccccc1  0.96%
25. CCCCn1c(SCC(=O)N2CCC(C(=O)OCC)CC2)nc2cc(S(N)(=O)=O)ccc21  0.98%
26. O=C(NNC(=O)C1C2CCC(C2)C1C(=O)O)c1ccc(Cl)cc1 (stereo unspecified)  1.22%
27. O=C(CCCCCN1C(=O)C2C3C=CC(C3)C2C1=O)Nc1ccccn1 (stereo unspecified)  1.47%
28. O=C(c1ccccc1)c1ccc(-c2ccccc2C(=O)NC2CCCCN(Cc3ccc(Cl)cc3)C2=O)cc1 (stereo unspecified)  1.5%
29. O=C(NCc1ccc(Cl)cc1)C1CCCN(c2nc3ccccc3o2)C1 (stereo unspecified)  1.63%
30. O=C1CCC2(CCC(c3ccc(Cl)cc3)CC2)N1CCO (stereo unspecified)  1.68%
31. CCOC(=O)[C@]12CCCCC/C=C\1N(Cc1ccc(OC)cc1)C(=O)[C@H]2CC(=O)NCCCN1CCCC1=O  1.96%
32. CCC(=O)Nc1nc(OC)cc(OC)n1  2.37%
33. COc1ccccc1C(=O)NC1CCCCN(C(C)C)C1=O (stereo unspecified)  2.47%
34. O=C(COc1ccc([N+](=O)[O-])cc1Cl)Nn1cnnc1  2.5%
35. Cc1ccc(CN2CC(C(=O)NNC(=O)Cn3ccc(C(F)(F)F)n3)CC2=O)cc1 (stereo unspecified)  2.76%
36. Cc1cc(NC(=O)c2ccccc2C)no1  3.09%
37. CSc1ccccc1NC(=O)c1cc(Cl)sc1Cl  3.13%
38. CCn1c(SCC(=O)N2CCCC2=O)nc2ccccc21  3.16%
39. O=C(NC1CCCCN(Cc2ccc(Cl)cc2)C1=O)c1ccc(Br)cc1 (stereo unspecified)  3.44%
40. O=C(/C=C/c1c(Cl)cccc1Cl)NCc1ccccc1  3.49%
41. CCOC(=O)[C@]12CCCC3=C1N(CCC3)C(=O)[C@@H](CC(=O)N1CCSCC1)C2  4.63%
42. COC(=O)[C@]12C[C@H](CC(=O)NCc3ccccc3)C(=O)N(CCC3=CCCCC3)C1=C[C@H](C(C)C)O[C@@H]2C1CC1  4.87%
43. CN(CC(=O)NC1CCN(Cc2ccccc2)CC1)S(=O)(=O)c1ccc(Cl)s1  6.37%
44. CN(C(=O)c1cccc(NC(=O)Cc2cccc([N+](=O)[O-])c2)c1)C1CCCCC1  8.53%
